About 79,000 compounds went through this panel and 15% of them were active in at least one assay; those are over-represented in the sample as a whole. Active and inactive are the calls of the source. Cut-off read from the data, not from the text of the source: active = growth inhibition above about 70%; inactive = the rest.
Experiments:
[1] = NCI Yeast Anticancer Drug Screen. Data for the rad50 strain (AID 155);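 note: 0% = growth of vehicle-only cultures of the same strain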; conditions: S. cerevisiae rad50 strain growth inhibition; at 50.0 µM; active compounds read high
Summary of the method: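 Genetically altered yeast (DNA repair pathway); compound treatment; growth inhibition vs vehicle ctrl.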

[2] = NCI Yeast Anticancer Drug Screen. Data for the mec2-1 strain (AID 157); conditions: S. cerevisiae mec2-1 strain, at 50.0 µM, active compounds read high
Summary of the method: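 Mutant yeast (mec2-1) grown with compound; growth inhibition relative to vehicle control reported.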

[3] = NCI Yeast Anticancer Drug Screen. Data for the sgs1 mgt1 strain (AID 161);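 note: 0% = growth of cultures given vehicle only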; conditions: S. cerevisiae sgs1 mgt1 strain, at 50.0 µM, active compounds read high
Summary of the method: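 Percent growth inhibition was derived by comparing compound-exposed mutant yeast with vehicle-exposed cultures. The strain carries alterations in DNA damage repair.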

[4] = NCI Yeast Anticancer Drug Screen. Data for the cln2 rad14 strain (AID 165);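 note: 0% = growth equal to vehicle treated cultures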; conditions: S. cerevisiae cln2 rad14 strain, at 50.0 µM, active compounds read high
Summary of the method: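 Readout is yeast growth inhibition versus vehicle-treated controls, using a strain with cln2 and rad14 alterations exposed to compound.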

[5] = NCI Yeast Anticancer Drug Screen. Data for the bub3 strain (AID 167); conditions: S. cerevisiae bub3 mutant strain, at 50.0 µM, active compounds read high
Summary of the method: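 Yeast carrying a defined mutation is treated with each compound, and growth is compared with that of vehicle-exposed cells to give inhibition.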

[6] = NCI Yeast Anticancer Drug Screen. Data for the mlh1 rad18 strain (AID 175); conditions: S. cerevisiae mlh1 rad18 strain growth inhibition; at 50.0 µM; active compounds read high
Summary of the method: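 Genetically defined yeast (DNA repair-deficient) exposed to compounds; growth inhibition determined relative to vehicle.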

Measured: growth inhibition

CCCCC/C(=N\Nc1ccc([N+](=O)[O-])cc1[N+](=O)[O-])c1ccc(-c2ccccc2)cc1
inactive: [1] 13.9% | [2] 6.05% | [3] -6.9% | [4] 19.1% | [5] -5.95% | [6] 0.6%

CCCCSCCOC(=O)Nc1ccc(Cl)cc1
active: [1] 98.8% | [2] 99.3% | [3] 98% | [4] 95.7% | [5] 99.3% | [6] 98.8%

CCOC(=O)c1cnc2cc(C)cc(C)c2c1Nc1ccc2c(c1)OCO2
inactive: [1] -8.15% | [2] -4.65% | [3] -12.3% | [4] -36% | [5] 5.45% | [6] -2.9%

COc1ccc2nc(NC(=O)C(=O)NNC(=O)c3ccncc3)sc2c1
inactive: [1] -24.5% | [2] -24% | [3] -10.1% | [4] 21.1% | [5] -22.9% | [6] -14.7%

COc1ccc(C/C=N/Nc2ccc([N+](=O)[O-])cc2[N+](=O)[O-])cc1OC
inactive: [1] 1.7% | [2] -8.05% | [3] -2.3% | [4] 3.45% | [5] -6.3% | [6] -0.55%

CC1SC(=S)NC1=O (configuration not stated)
inactive: [1] -16% | [2] -2.1% | [3] -10.8% | [4] -2% | [5] -10.9% | [6] -0.8%

CCC(=O)NC(Nc1cccc(F)c1C)(C(F)(F)F)C(F)(F)F
inactive: [1] -22.4% | [2] 23.4% | [3] -37.4% | [4] 14.7% | [5] 7.25% | [6] -5.5%

N#CCC(=O)N/N=C1/C(=O)N(c2cc(Cl)ccc2Cl)C(=O)C(=O)C1c1nc2ccccc2s1 (configuration not stated)
inactive: [1] 42.8% | [2] 27.8% | [3] 38.1% | [4] 19.9% | [5] -0.5% | [6] 51%

O=c1[nH]c(=O)n(C2OC(CO)C(O)C2O)cc1Oc1ccccc1 (configuration not stated)
inactive: [1] 7.8% | [2] 2.9% | [3] 4.2% | [4] 12.4% | [5] -0.4% | [6] -13.8%

NN1CCCC(O)C1 (configuration not stated)
inactive: [1] -0.15% | [2] -18.4% | [3] 4.75% | [4] 4.5% | [5] 5.1% | [6] 5.4%

CN(C)Cc1c(-c2ccccc2)c(-c2ccccc2)c2ccccn12
inactive: [1] -7.15% | [2] -21.8% | [3] 14.1% | [4] 2.8% | [5] 0.75% | [6] 9.6%

C=C1c2nc3ccccc3n2C=C(c2ccc(C)cc2)N1c1ccc(OC)cc1
inactive: [1] -10.2% | [2] -6.45% | [3] -7% | [4] 15.5% | [5] -19% | [6] -17.9%

O=C1NCCN1CCCl
inactive: [1] 0.7% | [2] -1.25% | [3] -5.15% | [4] 1.5% | [5] 1.65% | [6] 6.25%

Oc1c(CNCc2ccccc2)cc(CNCc2ccccc2)c(O)c1CNCc1ccccc1
inactive: [1] 5.3% | [2] 8.85% | [3] -4.8% | [4] 3.2% | [5] 17.3% | [6] -14.8%

CCOC(=O)/C(Cc1cc(=O)n(C)c2ccccc12)=N\Nc1ccccc1
inactive: [1] 2.85% | [2] -12.2% | [3] 2.6% | [4] -4.6% | [5] 10.6% | [6] -6.75%

Cc1ncc([N+](=O)[O-])n1CCCl
inactive: [1] -1.8% | [2] 12.2% | [3] 3.35% | [4] -27.2% | [5] -0.15% | [6] -4.35%

Cc1cccc(C(C)(C)C)c1NC(=O)CC1C(=O)Nc2ccccc2S1(=O)=O (configuration not stated)
inactive: [1] 4.85% | [2] 1.8% | [3] -4.4% | [4] 8.95% | [5] 9.5% | [6] 23.9%

CCOC(=O)c1cnc(N(C)C)nc1SC(=N)N
inactive: [1] -15.2% | [2] -0.7% | [3] -24.4% | [4] -53.9% | [5] -7.5% | [6] -18.6%

C=C(C)C(O)CC(C)C (configuration not stated)
inactive: [1] -8.6% | [2] 13.9% | [3] -15.2% | [4] 7.65% | [5] 2.95% | [6] 0.2%

O=C([O-])C(=O)[N-]CCC[N-]C(=O)C(=O)[N-]CCC[N-]C(=O)C(=O)[O-].[Cu+2].[Cu+2].[Na+]
inactive: [1] -8.45% | [2] -13.6% | [3] 4.35% | [4] -21.8% | [5] -7.7% | [6] 8.9%

O=NC1C(Cl)C2CC1C1COCC21 (configuration not stated)
inactive: [1] -16% | [2] -9.55% | [3] -9.05% | [4] -30.1% | [5] 1% | [6] -7.05%

N/N=C1/C(=N/O)CCc2nonc21
inactive: [1] 6.15% | [2] 6.5% | [3] 3.5% | [4] -8.3% | [5] -7.45% | [6] -27.1%

CCOC1(c2ccccc2)c2ccccc2C(C)(C)c2ccccc21
inactive: [1] 0.8% | [2] 12.3% | [3] 42% | [4] 4.2% | [5] 14.9% | [6] -5.2%

CC(C)CCCC(C)C1CCC2C3CC=C4CC(OC(=O)C56C=CC(=O)C5C5C=CC6CC5)CCC4(C)C3CCC12C (configuration not stated)
inactive: [1] 11.4% | [2] 21.6% | [3] -1.2% | [4] 2.25% | [5] 1.65% | [6] 20.9%

CCCCCCC(=O)C(N)Cc1ccccc1 (configuration not stated)
inactive: [1] 0.45% | [2] -27.1% | [3] 3.7% | [4] 8.2% | [5] -1.1% | [6] 20%

O=c1ccc(O)c[nH]1
inactive: [1] 12.3% | [2] 18.8% | [3] 34.7% | [4] 9.95% | [5] 2.8% | [6] 16.1%

[Cl][Ce]([Cl])[Cl]
inactive: [1] 28.1% | [2] 14.2% | [3] 24.9% | [4] 16.4% | [5] 24.1% | [6] 15.6%

CCN(CC)CCNc1ccccc1
inactive: [1] -0.45% | [2] -13% | [3] -8.55% | [4] -48.4% | [5] -4.9% | [6] 14.7%

OCC1SC(O)C(O)C(O)C1O (configuration not stated)
inactive: [1] 28.2% | [2] -5.55% | [3] 11.8% | [4] 10.7% | [5] 25.1% | [6] 19.6%

COC(=O)N1c2ccccc2[C@@H](O)[C@@H]1OC
inactive: [1] 14.4% | [2] 11.7% | [3] 7.25% | [4] -4.7% | [5] 11.7% | [6] -6.6%

CSc1ncc(CO)c(NC(C)(C)C)n1
inactive: [1] 2.65% | [2] 5.7% | [3] 0.55% | [4] -19.8% | [5] -0.75% | [6] 10.5%

O=C1CC(c2ccccc2)S(=O)(=O)c2ccccc2N1 (configuration not stated)
inactive: [1] -13.6% | [2] -8.5% | [3] 1.5% | [4] 10.2% | [5] 11.3% | [6] 1.45%

COc1ccc(C2c3cc4c(cc3OC(O)(CO)C2C(=O)O)OCO4)c(OC)c1OC (configuration not stated) (tested in a mixture with another compound)
inactive: [1] 0.2% | [2] -4% | [3] 6% | [4] -15.5% | [5] -18.3% | [6] 9.65%

COc1cc(OC)c(OC)cc1/C=N/N=C(\N)NO
inactive: [1] -12.3% | [2] 0.5% | [3] -1.95% | [4] 3.05% | [5] -13.1% | [6] -10.4%

O=C(O)CN1CCCCC1
inactive: [1] -5.65% | [2] 5.5% | [3] -3.8% | [4] -27.1% | [5] -4.1% | [6] -6.65%

N.N.N.N.N.O=S(=O)([O-])S(=O)(=O)[O-].[Co+3]
inactive: [1] 9.15% | [2] 16.4% | [3] 13% | [4] 23.2% | [5] -2.05% | [6] -9%

Cc1ncc(N)nc1C
inactive: [1] -5.25% | [2] -15.8% | [3] -26.5% | [4] -35.5% | [5] -22.6% | [6] -43%

C[N+](C)(C)CCCCCc1c2nc(c(CCCCC[N+](C)(C)C)c3ccc([nH]3)c(CCCCC[N+](C)(C)C)c3ccc([nH]3)c(CCCCC[N+](C)(C)C)c3nc1C=C3)C=C2
inactive: [1] 19.6% | [2] 3.85% | [3] 10% | [4] 3.8% | [5] 26.4%
active: [6] 85.2%

C#CCn1cnc2c1c(=O)n(C)c(=O)n2C
inactive: [1] 10.2% | [2] -12.7% | [3] -7.35% | [4] -0.8% | [5] -11.7% | [6] -10.7%

C=C1CN(CCc2ccccc2)C(=S)S1
inactive: [1] 55.6% | [2] 19.1% | [3] 22.4% | [4] 3.65% | [5] 1.35% | [6] 11.4%

C/C(=C/C=C(c1ccccc1)c1ccccc1)C1CCC2C3CCC4CC5CCC4(C)C3(O5)C(=O)CC12C (configuration not stated)
inactive: [2] 60.6%
active: [1] 89.6% | [3] 73% | [4] 83% | [5] 93.3% | [6] 92.8%

CCCC(=O)OCC(C)(C)COC(=O)CCC
inactive: [1] -5.65% | [2] -13.2% | [3] 10.9% | [4] 3.5% | [5] 16% | [6] 6.6%

From PubChem BioAssay (NCI)
